# Assay results as given in PubChem BioAssay (NCI).
# This is part of a sample that, as a whole, favours compounds with a hit. Of some 79,000 tested, about 15% had one in any assay. Values without a mark were called inactive. Calls of active or inactive are those of the source. Rule as the data show it: active = growth inhibition above about 70%; inactive = the rest.
# What was measured:
# [1] = NCI Yeast Anticancer Drug Screen. Data for the rad50 strain (AID 155);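 also: 0% = growth of vehicle-only cultures of the same strain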; conditions: S. cerevisiae rad50 strain growth inhibition; at 50.0 µM; active compounds read high
# Method in brief: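 Compounds were tested on a yeast strain with an engineered DNA damage repair alteration; the reported value is growth inhibition normalised to vehicle treatment.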
# [2] = NCI Yeast Anticancer Drug Screen. Data for the mec2-1 strain (AID 157); conditions: S. cerevisiae mec2-1 strain, at 50.0 µM, active compounds read high
# Method in brief: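 Each compound was tested on mec2-1 yeast, a strain altered in DNA damage repair or cell cycle control. Growth inhibition is reported relative to vehicle.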
# [3] = NCI Yeast Anticancer Drug Screen. Data for the sgs1 mgt1 strain (AID 161);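 also: 0% = growth of cultures given vehicle only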; conditions: S. cerevisiae sgs1 mgt1 strain, at 50.0 µM, active compounds read high
# Method in brief: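 Read-out: growth inhibition vs vehicle controls. Cells: mutant yeast strain deficient in DNA damage repair.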
# [4] = NCI Yeast Anticancer Drug Screen. Data for the cln2 rad14 strain (AID 165);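 also: 0% = growth equal to vehicle treated cultures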; conditions: S. cerevisiae cln2 rad14 strain, at 50.0 µM, active compounds read high
# Method in brief: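 Test compounds were added to cln2 rad14 yeast cultures; inhibition of growth was then determined by comparison with vehicle treatment.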
# [5] = NCI Yeast Anticancer Drug Screen. Data for the bub3 strain (AID 167); conditions: S. cerevisiae bub3 mutant strain, at 50.0 µM, active compounds read high
# Method in brief: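 Growth of a checkpoint-deficient yeast mutant is measured after compound exposure. Values represent inhibition relative to vehicle.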
# [6] = NCI Yeast Anticancer Drug Screen. Data for the mlh1 rad18 strain (AID 175); conditions: S. cerevisiae mlh1 rad18 strain growth inhibition; at 50.0 µM; active compounds read high
# Method in brief: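 Inhibition values reflect reduced growth of mutant yeast versus vehicle-treated controls following compound exposure; the mutations affect DNA damage repair.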
Compound,growth inhibition [1],growth inhibition [2],growth inhibition [3],growth inhibition [4],growth inhibition [5],growth inhibition [6]
CCOC(=O)C1CCCCC1NC1CCCCC1C(=O)OCC (stereo not given),4.65%,-2.35%,-22.9%,-14.2%,-16.2%,8.9%
CCCCCCCCCCCO/N=C\c1c2c(O)c3c(O)c(C)c4c(c3c1O)C(=O)C(C)(O/C=C\C(OC)C(C)C(OC(C)=O)C(C)C(O)C(C)C(O)C(C)/C=C\C=C(\C)C(=O)N2)O4 (stereo not given),-4.75%,-4.75%,-13.7%,-9.75%,-5.1%,26.2%
Cc1ccc(NCCN)c2c(=O)c3cc(O)ccc3sc12,86% (active),32.3%,40.4%,25.1%,9.65%,86.7% (active)
CC(C)(C)/C(=N\[N+](C)(C)C)c1ccccc1,7.85%,6.4%,0.4%,-1.3%,6.8%,10.6%
CCCc1cc2c3c(c(=O)oc2cc1O)CCCCC3,-17.9%,19.4%,4.7%,-22.5%,-9.8%,-14.3%
O=[N+]([O-])c1ccc(Oc2cccc3ccccc23)c([N+](=O)[O-])c1,4.75%,8.55%,18.5%,-82.5%,29.1%,38.8%
Cc1ccc2nccc(C)c2c1,-27.8%,-45.1%,-19.6%,-14.7%,-27.6%,-7.8%
O=C(Cl)c1cc(-c2ccc(Cl)cc2)nc2c(-c3ccccc3)cccc12,-4.05%,9.15%,-9.4%,-38.5%,-0.35%,8.5%
CC1=C(C)CC2(CC1)C(=O)C1(CCC(C)=C(C)C1)C2=O (stereo not given),25.2%,0.7%,-2.8%,14.1%,17%,15.6%
CCCCN(CCCC)CC(C)O (stereo not given),-21.8%,-35.8%,-22.4%,16.9%,-12.9%,-18.6%
CC[N+](C)(CC)c1ccccc1,-4.35%,-54.3%,-18.6%,0.3%,-33.5%,1.1%
O=C(CCCCl)CCCCl,12.2%,-10.9%,21.6%,12.6%,-3.6%,19.1%
CC(=O)NC1C(OCc2ccccc2)OC(CO)C(O)C1OC(C)C(=O)NC(C)C(=O)N[C@@H](CCC(=O)OCCCNC1c2ccccc2Nc2cccc([N+](=O)[O-])c21)C(N)=O (stereo not given in full),63.4%,82.7% (active),78.2% (active),83.5% (active),11.7%,77.8% (active)
CC(=O)c1cccc(NC(=O)C(=O)C(C(=O)NN)c2ccccc2)c1 (stereo not given),11.4%,11.1%,-5.2%,4.2%,23%,15.9%
Cc1cccc2c1-c1c(C)cccc1C(Cl)S(=O)(=O)C2 (stereo not given),1.25%,-4.6%,-9.05%,4.55%,6.85%,-1.65%
O=C1NC(CN2CCCC(O)C2)C(=O)NC1CN1CCCC(O)C1 (stereo not given),2%,9.35%,13.3%,-22.8%,-4.45%,7.6%
CN1CCC(C[CH2][Sn]([c]2ccccc2)([c]2ccccc2)[c]2ccccc2)CC1,51.1%,99.3% (active),50.7%,63%,49%,57.5%
OC(CNc1ncccn1)(Cc1ccccc1)Cc1ccccc1,9%,-5.2%,2.45%,19.1%,12%,21.2%
CC(=O)C(CCN(C)C)(c1ccccc1)C1CCCCC1 (stereo not given),-12.2%,-15.2%,-2.85%,-6.65%,-10.5%,-3.6%
O=C(O)Cc1ccc([N+](=O)[O-])cc1,21.1%,-11.3%,36.1%,15.2%,12.8%,4.75%

Compound,growth inhibition [1],growth inhibition [2],growth inhibition [3],growth inhibition [4],growth inhibition [5],growth inhibition [6]
CCOC(=O)/C=C1\NC(=O)N(CCCCCCN2C(=O)N/C(=C\C(=O)OCC)C2=O)C1=O,44.7%,13.3%,39.2%,7.95%,-1.95%,29.9%
O=C(/C=C/c1ccccc1)c1ccc(O)cc1O,-27.3%,-13.2%,14.8%,-27.1%,1.65%,2.1%
C[N+](C)(C)c1ccc(C(=O)[O-])cc1,3.55%,18.8%,-0.4%,0.55%,16%,8.1%
CCCC(O)C(CC)[N+](=O)[O-] (stereo not given),13.6%,0.95%,5%,3.65%,0.1%,5.75%
COC(=O)C1=C(O)C(C(=O)OC)[C@@]2(O)[C@@H](C(=O)OC)CC[C@@H]1[C@@H]2C(=O)OC (stereo not given in full),-1.45%,-9.1%,-13.8%,3%,-3.5%,8.95%
CCC1CC(O)c2ccccc2O1 (stereo not given),-7.85%,-4.2%,-5.95%,8.85%,-0.35%,-1.65%
CC(C(=O)c1ccccc1)C(O)(C(F)(F)F)C(F)(F)F (stereo not given),-5.15%,2.6%,4.25%,-24.4%,-0.85%,-9.05%
O=C(CC1Sc2ccccc2NC1=O)Nc1cc(Cl)ccc1Cl (stereo not given),-2.6%,-18.3%,-4.55%,25.3%,8.7%,-1.45%
FC(F)(F)C1=NCCN1,-0.5%,-11.1%,-2.85%,11.4%,-2.45%,-10.3%
COC(=O)CCCc1ccccc1N,-5.65%,-8.8%,-18.9%,-35.8%,3.1%,-15.9%
O=C1C2=Cc3ccccc3OC2(O)Oc2ccc(O)cc21 (stereo not given),8.5%,6.75%,-6.05%,-2%,-38.6%,-33.5%
CC1C(=O)CCC2C1(C)CCC1C2(C)CCC2(C)C3CC(C)(C)CCC3(C)CCC12C (stereo not given),18.4%,-9.05%,17.4%,9.2%,22.9%,16.8%
O=C(CCBr)OCCOc1ccccc1,1.55%,-3.6%,4.2%,-39.8%,4.95%,2.7%
N/N=C(/C(=O)Nc1cccc(Cl)c1)C(C(=O)c1ccc(O)cc1O)C1OC(=O)c2ccccc21 (stereo not given),-17.4%,-14.3%,-8.1%,0.85%,6.1%,20.1%
COc1cc(C2c3c(cc(OC)c(O)c3OC)C=C(C(=O)O)C2CO)cc(OC)c1O (stereo not given),9.05%,5.35%,-2.95%,24.3%,-2.1%,14.3%
CC(NC1=CC(=O)c2cccnc2C1=O)C(O)c1ccccc1 (stereo not given),82.8% (active),80.8% (active),72.1% (active),27.5%,64.2%,71.3% (active)
COc1ccc(/C=c2/s/c(=C(\C#N)c3nc4ccccc4[nH]3)n(-c3ccccc3)c2=O)cc1,4%,-15.2%,-6.4%,13.9%,-17.6%,13.2%
O=C(Nc1ccc([N+](=O)[O-])cc1)OCc1ccccc1,-14.1%,-0.05%,-9.35%,0.7%,1.7%,-16%
Cc1cccc(CNc2ccc(S(=O)(=O)c3ccc(NCc4cccc(C)n4)cc3)cc2)n1,4.7%,4.35%,9.75%,-8.95%,-5.95%,15.4%
C1CC2CCC1CN(C1COC(N3CC4CCC(CC4)C3)CO1)C2 (stereo not given),-5.15%,1.55%,9.7%,58.4%,4.9%,-0.65%
